Assay results published in PubChem BioAssay (NCATS).
Results filed as inconclusive are left out. The source made the active and inactive calls. The call rests on the fitted dose curve; in most records, active means well fitted curve in the direction sought with a large enough effect; inconclusive means small, poorly fitted or top-dose-only effect, or another doubt; inactive means no such curve, though single readings can be large; an effect the other way counts as inactive or inconclusive.

Tests used:
[1] = OV-KATE Cancer Cell Toxicity qHTS against the NCATS CANVASS Library (AID 1347345); further: potency means the concentration at half of the fitted maximal effect
Outline: (§1)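 1000 cells/well seeded and rested 4 h at 37 °C before pin transfer of compounds in an 11-pnt series. Exposure 72 h at 37 °C/5% CO2; viability by CellTiter-Glo luminescence after 15 min at room temperature.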

[2] = SW1088 Cancer Cell Toxicity qHTS against the NCATS CANVASS Library (AID 1347350); further: nearly all actives have a fitted effect of over 75% in size; further: potency means the concentration at half of the fitted maximal effect
Outline: as §1

[3] = U-118MG Cancer Cell Toxicity qHTS against the NCATS CANVASS Library (AID 1347351); further: potency means the concentration at half of the fitted maximal effect
Outline: as §1

[4] = UWB1.289-WTBRCA1 Cancer Cell Toxicity qHTS against the NCATS CANVASS Library (AID 1347354); further: potency means the concentration at half of the fitted maximal effect
Outline: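 Toxicity was measured as CellTiter-Glo luminescence after 72 h exposure to an 11-point compound series. Compound was added to 1000 cells/well 4 h after seeding.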

[5] = HPAF-II 24hr Apoptosis Induction qHTS against the NCATS CANVASS Library (AID 1347356)
Outline: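 Caspase-Glo 3/7 luminescence, read after 15 min room-temperature development, measures apoptosis in HPAF-II cells treated 24 h at 37 degrees C with an 11-point concentration series; 500 cells/well; doxorubicin control.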

[6] = SDT Cancer Cell Toxicity qHTS against the NCATS CANVASS Library (AID 1347365); further: nearly all actives have a fitted effect of over 60% in size; further: potency means the concentration at half of the fitted maximal effect
Outline: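 Cytotoxicity taken from CellTiterGlo ATP luminescence after 72 hr at 37C, 5% CO2. Canine glioma line SDT, 500 cells/well, treated at 11 concentrations; bortezomib dose series as control.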

[7] = G06 Cancer Cell Toxicity qHTS against the NCATS CANVASS Library (AID 1347368); further: nearly all actives have a fitted effect of over 60% in size; further: potency means the concentration at half of the fitted maximal effect
Outline: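 Viability measured by CellTiterGlo ATP luminescence after 72 hr at 37C, 5% CO2. Canine G06 glioma cells plated at 500/well. Compounds tested as 11-point qHTS titrations.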

[8] = qHTS for Hypoxia signaling pathway (HIF-1) antagonists against the NCATS CANVASS Library (AID 1347374); further: nearly all actives have a fitted effect of over 60% in size; further: potency means the concentration at half of the fitted maximal effect
Outline: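 Antagonism scored as loss of CoCl2-driven (60 uM stock added) HRE beta-lactamase signal, read by CCF4 FRET at 460/530 nm. Compounds were tested in an 11-point series on ME-180 reporter cells for 17 hrs at 37C, with parallel CellTiter-Glo cytotoxicity.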

[9] = qHTS for Antimalaria activity screened against the NCATS CANVASS Library (AID 1347380); further: nearly all actives have a fitted effect of over 40% in size; further: potency means the concentration at half of the fitted maximal effect
Outline: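 SYBR Green fluorescence at 485/535 nm was read 18 hr after lysis. This followed a 72 hr incubation at 37C in 5% O2, 5% CO2 of Dd2-infected erythrocytes (0.3% parasitemia, 2.5% final hematocrit) with compounds titrated over 11 concentrations.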

[10] = qHTS for activators of Nrf2/ARE signaling pathway screened against the NCATS CANVASS Library (AID 1347391); further: nearly all actives have a fitted effect of over 60% in size; further: potency means the concentration at half of the fitted maximal effect
Outline: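 Eleven-point qHTS, 16 h treatment of HepG2 cells carrying an ARE-driven beta-lactamase reporter; CCF4 ratio read (405 nm excitation, 460 and 530 nm emission), with CellTiter-Glo ATP luminescence for viability.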

[11] = qHTS for inhibitors of ER calcium dysfunction: SERCaMP assay screened against the NCATS CANVASS Library (AID 1347393); further: nearly all actives have a fitted effect of over 40% in size; further: potency means the concentration at half of the fitted maximal effect
Outline: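 qHTS in SH-SY5Y reporter cells: 16 h compound pretreatment, 4 h thapsigargin, then secreted Gaussia luciferase measured by luminescence.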

[12] = qHTS for inhibitors of Wild type Zika virus screened against the NCATS CANVASS Library (AID 1347396);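 further: ATP luminescence of surviving cells so rescue from viral cell killing; series mostly up to about 46 µM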
Outline: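 Luminescent CellTiter Glo read-out of virus-induced cytotoxicity, 72 h post-infection, in Vero 766 cells. Compounds were tested at 11 concentrations; uninfected, vehicle-treated wells defined 100% inhibition.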

[13] = A2780 Cisplatin Sensitive Ovarian Cancer Cell Toxicity qHTS against the NCATS CANVASS Library (AID 1347353)
Outline: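 Cisplatin-sensitive A2780 ovarian cells (750/well) received compound in 11 concentrations, and were incubated 72 h at 37 °C. ATP content was measured by ATPLite luminescence; bortezomib served as control.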

[14] = MCF7 Cancer Cell Toxicity qHTS against the NCATS CANVASS Library (AID 1347369); further: potency means the concentration at half of the fitted maximal effect
Outline: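 Cytotoxicity was measured as CellTiterGlo luminescence (ATP) after 72 h at 37 °C. The cells were MCF7 at 500 per well, with an 11-point compound concentration series.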

[15] = DH5-alpha competent E. coli microbial cell viability qHTS against the NCATS CANVASS Library (AID 1347377); settings: outcome: dose series up to 46.1 µM unless noted
Outline: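 Bacterial viability as ATP-dependent luminescence (BacTiter-Glo), read after overnight 37 °C exposure of DH5-alpha competent E. coli to compounds in 11-point titration.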

[16] = Vero-766 cells viability qHTS against the NCATS CANVASS Library: Counterscreen for Zika virus inhibition assay (AID 1347394); further: nearly all actives have a fitted effect of over 60% in size; further: potency means the concentration at half of the fitted maximal effect
Outline: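 CellTiter Glo luminescence measured cytotoxicity after 72 h at 37C in uninfected Vero 766 cells, plated at 1000 cells/well. Compounds were applied in an 11-point series. Wells without cells defined 100% inhibition.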

[17] = UWB1.289 Cancer Cell Toxicity qHTS against the NCATS CANVASS Library (AID 1347347); further: nearly all actives have a fitted effect of over 60% in size; further: potency means the concentration at half of the fitted maximal effect
Outline: as §1

[18] = Panc-1005 Cancer Cell Toxicity qHTS against the NCATS CANVASS Library (AID 1347349); further: nearly all actives have a fitted effect of over 60% in size; further: potency means the concentration at half of the fitted maximal effect
Outline: as §1

[19] = qHTS assay for small molecule disruptors of mitochondrial membrane potential screened against the NCATS CANVASS Library (AID 1347389); further: nearly all actives have a fitted effect of over 60% in size; further: potency means the concentration at half of the fitted maximal effect
Outline: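 Mitochondrial membrane potential in HepG2: 1 h compound treatment (11-point concentration series), 30 min m-MPI dye at 37C, then dual fluorescence of J-aggregates (ex 540/em 590) and monomers (ex 490/em 535); lower red/green ratio indicates depolarization.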

[20] = HPAF-II Cancer Cell Toxicity qHTS against the NCATS CANVASS Library (AID 1347346); further: potency means the concentration at half of the fitted maximal effect; nearly all actives have a fitted effect of over 55% in size
Outline: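 Cytotoxicity read-out was CellTiter-Glo luminescence after 72 h at 37 degrees C exposure of HPAF-II cells (1000/well) to compounds in an 11-point titration.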

Measured: Potency

C/C=C/C1C=CC2CC(C)CC(C)C2C1C(=O)CC(=O)NC(CO)C/C=C/CCCCC (stereo not drawn)
inactive: [3] | [4] | [5] | [9] | [12]
active: [1] 10.6 µM | [2] 14.9 µM | [6] 1.48 µM | [7] 1.32 µM | [8] 29.8 µM | [10] 16.6 µM | [11] 6.09 µM

CC[C@H]1[C@H](C)[C@H](c2cc(OC)c(OC)cc2OC)[C@@H](C)[C@H](c2cc(OC)c(OC)cc2OC)[C@@]12C=C(OC)C(=O)C=C2OC
inactive: [1] | [4] | [5] | [14] | [15] | [16] | [12]
active: [2] 18.8 µM | [13] 14.8 µM | [7] 23.5 µM | [9] 1.88 µM | [10] 14.8 µM

C[n+]1cc2cc(C(N)=O)[nH]c3c(=N)c(Cl)c(N)c1c23
active: [6] 16.6 µM | [7] 5.26 µM
not listed: [5] | [8] | [13] | [14] | [18] | [19] | [20]
inactive: all other assays above

COc1cc2c(c(O)c1O)C(=O)c1c(coc1C)C2=O
inactive: [5] | [15] | [11] | [12]
active: [1] 6.66 µM | [17] 13.3 µM | [18] 9.43 µM | [2] 9.43 µM | [3] 21.1 µM | [13] 4.69 µM | [4] 18.8 µM | [6] 14.8 µM | [7] 11.8 µM | [14] 7.39 µM | [8] 5.29 µM | [9] 10.6 µM | [19] 10.5 µM

C/C(=C\CC[C@@H](C)[C@H]1CC[C@]2(C)C3=CCC4C(C)(C)[C@@H](O)C[C@@H](O)[C@]4(C)C3[C@H](O)C[C@@]12C)CO (stereo partly drawn)
inactive: [1] | [3] | [4] | [6] | [7] | [19]
active: [8] 14.9 µM | [16] 33.1 µM

COc1cc(O)c(C(=O)[C@@H]2[C@H](CC=C(C)C)C(C)=CC[C@H]2c2ccccc2)c(O)c1
active: [20] 13.3 µM | [17] 13.3 µM | [18] 9.43 µM | [2] 5.95 µM | [3] 7.49 µM | [9] 6.66 µM | [19] 4.67 µM | [16] 23.4 µM
inactive: [7] | [10]

COc1cc(/C=C/C(=O)OC[C@@H](Cc2ccc(O)c(OC)c2)[C@@H](COC(=O)/C=C/c2ccc(O)c(OC)c2)Cc2ccc(O)c(OC)c2)ccc1O
inactive: [15] | [10]
active: [20] 8.41 µM | [17] 10.6 µM | [18] 9.43 µM | [2] 8.41 µM | [3] 10.6 µM | [13] 9.35 µM | [7] 14.8 µM | [8] 7.47 µM | [9] 0.265 µM | [19] 7.41 µM | [11] 3.43 µM | [16] 7.41 µM

CCC(=O)N[C@@H](C[C@H](C)C(Cl)(Cl)Cl)C(=O)N1C(=O)C=C(OC)[C@@H]1CC(C)C
active: [13] 26.4 µM
not listed: [2] | [5] | [6] | [7] | [10] | [14] | [20]
inactive: all other assays above

C[C@H]1C=C[C@H]2CCCC[C@@H]2[C@H]1C(=O)[C@H]1CC2=C(C(=O)O)CCN2C1=O
active: [2] 16.8 µM | [10] 16.6 µM | [11] 19.3 µM
not listed: [5] | [7] | [13] | [14] | [20]
inactive: all other assays above

C=CC(CCCCC)C1C(=O)NC(=O)C1C(=O)C1C(/C=C/C)C=CC2CC(C(=O)O)CC(C)C21 (stereo not drawn)
active: [20] 9.43 µM | [2] 9.43 µM | [3] 21.1 µM | [13] 7.43 µM | [10] 3.31 µM | [16] 23.4 µM
inactive: [1] | [6] | [7] | [14] | [11]

CC(=O)O[C@H]1c2ccccc2-c2c3c(cc4c2[C@@H]1N(C(C)=O)CC4)OCO3
active: [2] 26.6 µM | [10] 8.31 µM | [11] 34.3 µM
not listed: [5] | [13] | [14] | [16] | [17] | [18] | [20]
inactive: all other assays above

CO[C@H]1[C@@H](OC(=O)/C(C)=C\[C@@H]2O[C@@H]2[C@H]2O[C@H]2C)[C@H](O)[C@H](OCC23C[C@@H]4[C@H](C)CC[C@H]4C4(C=O)CC2C=C(C(C)C)C34C(=O)O)O[C@@H]1C (stereo partly drawn)
active: [10] 16.6 µM
not listed: [6] | [9] | [11] | [13] | [20]
inactive: all other assays above

O=C1CC2OCC=C3CN4C5CC3C2[C@@H]2N1c1ccccc1[C@]52C[C@@H]4C1=C[C@H]2C3CC4N(CC[C@@]45c4ccccc4N(C1=O)[C@@H]25)C/C3=C/CO (stereo partly drawn)
active: [20] 21.1 µM | [18] 16.8 µM | [13] 7.43 µM | [6] 20.9 µM | [7] 23.5 µM | [9] 2.36 µM | [10] 1.66 µM
not listed: [2] | [3] | [8] | [11] | [17]
inactive: all other assays above
